The panel holds about 83,000 compounds, 20% with a hit somewhere; the sample as a whole holds those more often.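 Single-dose data. Exposure time 48 hours. Values below 10 considered active.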 A number with no mark means an inactive call. Active and inactive are the calls of the source.
What was measured:
Test in all cases: NCI-60 one-dose screen, 48 h (100 = growth as untreated, 0 = no growth, -100 = all killed)
Conditions in all cases: 10 µM unless noted
[1] = test system: SR leukemia
[2] = test system: RPMI-8226 leukemia
[3] = test system: OVCAR-8 ovarian
[4] = test system: OVCAR-5 ovarian
[5] = test system: OVCAR-4 ovarian
[6] = test system: IGROV1 ovarian
[7] = test system: OVCAR-3 ovarian
[8] = test system: HS 578T breast
[9] = test system: NCI/ADR-RES ovarian
[10] = test system: SK-OV-3 ovarian

Row | Structure (SMILES) | growth [1] | growth [2] | growth [3] | growth [4] | growth [5] | growth [6] | growth [7] | growth [8] | growth [9] | growth [10]
1 | C=CCc1c(O)c(C(=O)/C=C/c2ccc(Cl)cc2)c(OC)c2ccoc12 | 17.7% | 8.82% (active) | 42.6% | 100% | 57.3% | 43.3% | 32.8% | 81% | 39.1% | –
2 | COc1ccc(/C=C2\COc3ccc(O)c(O)c3C2=O)cc1 | 21.6% | 4.17% (active) | 7.39% (active) | -12.3% (active) | 48.4% | 1.03% (active) | 11.1% | 19.5% | 6.53% (active) | –
3 | O=C(NNc1nccc(Nc2ccc(S(=O)(=O)Nc3ccncc3)cc2)n1)c1ccccc1 | 87.6% | 95.6% | 99.4% | 101% | 106% | 102% | 100% | 110% | 85.4% | –
4 | O=S(=O)(Nc1ccccc1)c1ccc(C2CC3(Cl)C(Cl)=C(Cl)C2(Cl)C3(Cl)Cl)cc1 (configuration not stated) | 18.8% | 13.8% | 55.6% | 60.1% | 44% | 54.8% | 26% | 54.8% | 24.1% | –
5 | CNC(=O)c1c(NC(=O)c2ccc(C(F)(F)F)cc2)sc2c1CCC(=O)C2 | 3.07% (active) | -27% (active) | 14% | -44.7% (active) | -81.5% (active) | – | -6.89% (active) | 12.2% | -4.29% (active) | 0.374% (active)
6 | COc1ccc(N2CCC(=O)NC2=S)cc1 | 116% | 105% | 106% | 102% | 106% | – | 109% | 98.7% | 98% | 103%
7 | O=C(O)c1[nH]c(=O)[nH]c(=O)c1[N+](=O)[O-] | 70.9% | 112% | 101% | 126% | 122% | 133% | 134% | 106% | 103% | –
8 | CN1CCN(Cc2ccc3c(NNC(=O)c4ccccc4)nc4cc(F)ccc4n23)CC1 | 7.6% (active) | 26.4% | 17.6% | 59.2% | 24.1% | 21.7% | 38.9% | 70.6% | 8.77% (active) | –
9 | CC/C(=C(/c1ccc(Cl)cc1)c1ccc(OCCN2CCCC2)cc1)c1ccc(OC)cc1 | -16.1% (active) | 12.2% | 69.4% | 72.9% | 72.6% | 81.8% | 78.7% | 100% | 66.7% | –
10 | O=C1N[C@@H]2NC(=[N+]3CCOCC3)N[C@@H]2N1 | 111% | 106% | 105% | 97.9% | 107% | 104% | 117% | 98.2% | 102% | –
11 | CO[C@H]1/C=C(/C)CCC[C@H](C)[C@H](O)[C@@H](C)C(=O)C(C)(C)[C@@H](O)CC(=O)O[C@@H]1/C(C)=C/c1csc(C)n1 | 19.6% | 14.2% | 26.7% | 34.6% | 63.7% | 12.8% | -49.9% (active) | -21.3% (active) | -36.7% (active) | –
12 | CC1=C(C(=O)OC(C)C)C(c2ccc3c(c2)OCO3)NC(=S)N1 (configuration not stated) | 103% | 87.7% | 102% | – | 98.4% | – | 121% | 97.3% | 101% | 105%
